FLuc inh-1: Photinus pyralis luciferase inhibition; P08659; purified P. pyralis luciferase, luminescence, biochemical; Potency, µM (titrated, usually from 115 µM), actives largely listed as inhibitors; 2.5% of 76,000 active; AID 1347043; also: % is scaled to controls: 0 for no effect and ±100 for the full control effect; nearly all actives have a fitted effect of over 65% in size
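Luminescence read by CCD imager after adding enzyme (10nM final) to wells holding compound, titrated in qHTS. Substrates 10uM each D-luciferin and ATP; buffer 50mM Tris acetate pH 7.5, 10mM Mg acetate, Tween-20, BSA.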
HEK293 tox: cytotoxic compounds in HEK 293 cells | HEK 293 viability, ATP luminescence (CellTiter-Glo), 48-72 h | 6.6% of 94,000 active | Potency, µM (top dose mostly 115 µM), inactives show top-dose activity change, negative = cytotoxicity, hits mostly inhibitors; also: % is scaled to controls: 0 for no effect and ±100 for the full control effect; nearly all actives have a fitted effect of over 60% in size
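CellTiter-Glo luminescence (cellular ATP) was read after 48 or 72 hr of compound exposure at 37 degree Celsius. Cells were HEK 293 plated at 250 cells/well.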
3T3 cytotox: NIH 3T3 cell cytotoxicity | NIH 3T3 viability, CellTiter-Glo ATP luminescence, 48-72 h | Potency, µM (series often up to 96.7 µM), without a hit: at the highest dose activity change, negative = cytotoxicity, actives largely listed as inhibitors | 4.3% of 94,000 active; also: % is scaled to controls: 0 for no effect and ±100 for the full control effect; nearly all actives have a fitted effect of over 55% in size
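First NIH 3T3 cells are plated at 400 cells/well; next compound is pinned in; then plates incubate 48 or 72 hr at 37 °C; finally CellTiter-Glo is added and luminescence read after 10 min.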
NPR1 antag: blocks ANP-stimulated signaling of human Npr1 receptor | P16066 | HEK293 hNpr1 GloSensor cGMP, ANP-stimulated luminescence | Potency, µM (titrated, usually from 46.3 µM), inactives show at the top dose activity change, negative = inhibition, usual class: inhibitors | 1.6% of 76,000 active; calls by dose curve; also: % is scaled to controls: 0 for no effect and ±100 for the full control effect; nearly all actives have a fitted effect of over 60% in size
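Compound pre-incubated 30 min at room temperature on GloSensor-loaded HEK293 cells stably carrying hNpr1 and the pGS-40F cGMP biosensor. Stimulation uses hNppA at 0.1 nM final; luminescence is taken at baseline and 20 min post-agonist.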
FLuc SDR -ATP: stabilizes firefly luciferase without ATP | shares compounds with FLuc inh-1 | Purified FLuc-C-HiBiT, Nano-Glo HiBiT luminescence, no ATP | Potency, µM (series often up to 32.7 µM), inactives show top-dose activation (signal gain), usual class: activators | 7.8% of 1,300 active; also: nearly all actives have a fitted effect of over 55% in size
FLuc SDR ATP: firefly luciferase binding stabilization, ATP added. shares compounds with FLuc inh-1. purified FLuc-C-HiBiT + ATP, HiBiT complementation luminescence. Potency, µM (titrated, usually from 32.7 µM), without a hit: at the highest dose activation (gain of signal), hits mostly activators. 8.7% of 1,300 active. AID 1963319;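 also: signal reports ligand binding via conformational change of the enzyme rather than luciferase catalysis; % of control where 0% means no effect; nearly all actives have a fitted effect of over 55% in size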
FLuc inh-2: firefly luciferase enzyme inhibition | shares compounds with FLuc inh-1 | purified FLuc-C-HiBiT enzyme, luciferin luminescence | Potency, µM (highest dose often 32.7 µM), for inactives: at the top dose activity change, negative = inhibition, hits mostly inhibitors | 42% of 1,300 active; also: % is scaled to controls: 0 for no effect and ±100 for the full control effect; nearly all actives have a fitted effect of over 70% in size
An asterisk follows results filed as active; i = inactive; ? = inconclusive; . = no result shown; [ ] = dose if it differs, or a comment. Most compounds without a hit are left out; they make up all but 11% or so of the library. Unless noted, calls follow the shape of the dose curve; as a rule, active = well fitted curve in the direction sought with a large enough effect; inconclusive = small, poorly fitted or top-dose-only effect, or another doubt; inactive = no such curve, though single readings can be large; an effect the other way counts as inactive or inconclusive. Potency is read from the fitted curve at half-maximal effect.

SMILES	FLuc inh-1	HEK293 tox	3T3 cytotox	NPR1 antag	FLuc SDR -ATP	FLuc SDR ATP	FLuc inh-2
COc1ccc(-c2nc3ccccc3s2)cc1NC(=O)c1cc(OC)c(OC)c(OC)c1	.	.	.	.	14%	10%	?
CCC(=O)Nc1cnc(-c2ccc(C)cc2)nc1	3.2µM*	11%	2%	?	?	?	8.8µM*
COc1ccc(C2(C(=O)NCC(=O)N3CCCCCCNC(=O)CC3c3ccccc3)CC2)cc1 (stereo not drawn)	i	-32%	-8%	3%	.	.	.
O=C(Nc1cccc(-c2ccc(N3CCCC3)nn2)c1)c1c(F)cccc1F	7.1µM*	40µM*	?	-18%	?	?	8.8µM*
CC(=O)NCCC(=O)N1Cc2ccccc2CC2(CCN(Cc3cccnc3)CC2)C1	.	3%	i	.	.	.	.
CC(C)CCNC(=O)c1cccc2c1CCN2S(=O)(=O)c1ccccc1F	i	?	?	?	.	.	.
COC(=O)CNC(=O)C1CCN(c2nccc(Nc3ccc(C)cc3)n2)CC1	.	i	-14%	.	.	.	.
O=C(C1CCCN1C(=O)c1ccccc1)N1CCC(c2nc3ncccc3[nH]2)CC1 (stereo not drawn)	.	-11%	-21%	.	.	.	.
COc1ccc(-c2noc(Nc3ccc(OC)c(OC)c3)n2)cc1	7.9µM*	28µM*	?	-14%	19%	12%	?
O=C(Nc1nc2c(F)cccc2s1)c1ccc2c(c1)OCCO2	.	.	.	.	9.9µM*	?	0.5µM*
NC(=O)[C@@H]1C[C@H](Oc2cccnc2)CN1S(=O)(=O)c1cccnc1	.	i	-8%	.	.	.	.
COc1cccc(CC(=O)NCCn2ccn3nc(-c4ccc(C)cc4C)cc3c2=O)c1	11µM*	?	?	-2%	?	18%	?
COc1ccc(C(=O)NCCC2CCN(C(=O)Nc3cc(F)cc(F)c3)CC2)cc1	6.3µM*	?	-30%	-26%	?	15%	?
Cc1cccc([C@H]2C[C@@H](O)[C@@H](O)[C@@H]2NS(=O)(=O)c2ccccc2)c1	i	-18%[172 µM]	-7%[174 µM]	6%[70.6 µM]	.	.	.
CC(C)c1cccc(NC(=O)C2CCN(C(=O)c3ncn4c3COC(c3ccccc3)C4)CC2)c1 (stereo not drawn)	3.5µM*	?	4%	-15%	13%	?	7.9µM*
Cc1ccc(C2Cn3nnc(C(=O)N4CCC(C(=O)NCCN5CCCC5)CC4)c3CO2)cc1 (stereo not drawn)	13µM*	-7%	i	0%	13%	?	?
O=C(Nc1ccc(F)c(F)c1)C1CCN(C(=O)c2ncn3c2COC(c2ccccc2)C3)CC1 (stereo not drawn)	1µM*	-3%	-2%	?	12%	0.56µM*	0.99µM*
COc1ccc(-c2cn3nc(SCC(=O)Nc4cc(C)cc(C)c4)ccc3n2)cc1	.	.	.	.	15%	12%	?
O=C(C1CC=CC1)N1CCC(N2C(=O)C(OCC3CC3)C23CCCCC3)CC1 (stereo not drawn)	i	?	-18%	1%	.	.	.
O=C1CCCN1CC(=O)N1CCC(C2CCN(Cc3cccc(F)c3F)CC2)C1 (stereo not drawn)	i	2%	0%	6%	.	.	.
Fc1ccccc1Nc1nc(-c2ccccc2)no1	0.4µM*	?	?	4.5µM*	?	?	0.7µM*
O=C(Nc1c(C(=O)Nc2ccc(F)cc2)oc2ccccc12)c1cc2ccccc2o1	.	.	.	.	22%	14%	7.9µM*
COCCNC(=O)c1ccc2nnc(-c3cc(C(F)(F)F)cc(C(F)(F)F)c3)n2c1	.	-18%	-29%	.	.	.	.
CCOCC(=O)N1c2ccccc2CC1c1noc(C(C)C)n1 (stereo not drawn)	7.1µM*	?	?	?	17%	17%	?
COc1ccccc1-c1cccc(C(=O)N2CCN(C(=O)NC(C)C)CC2)c1	.	?	-15%	.	.	.	.
SMILES	FLuc inh-1	HEK293 tox	3T3 cytotox	NPR1 antag	FLuc SDR -ATP	FLuc SDR ATP	FLuc inh-2
O=C(CC[C@@H]1CNC(=O)[C@@H]2C[C@H](NCc3ccccn3)CN12)NCc1ccc(F)cc1	i	?	?	3%[70.6 µM]	.	.	.
CN1CC(=O)N(C2CCCC2)Cc2c1ncnc2N1CCOCC1	i	3%[172 µM]	-5%[138 µM]	0%[70.6 µM]	12%[49.3 µM]	8%[49.3 µM]	2%[49.3 µM]
Cc1ccc(-n2nc(C)c([C@H]3C=C[C@@H](OC(=O)Nc4cccc(C(F)(F)F)c4)C3)c2C)cc1Cl	11µM*	32µM*	?	?	14%	12%	-9%
CCC1=C(C(=O)OC)C(c2ccccc2F)N2C(CC(=O)N3CCC(C)CC3)=CSC2=N1 (stereo not drawn)	i	?	?	-29%	.	.	.
COCCc1noc(-c2ccccc2OC2CN(C(=O)CC3CCCC3)C2)n1	i	?	-19%	-3%	.	.	.
Cc1ccc(C)c(N2CCN(C(=O)C3CCN(c4nc(-c5ccc(C(C)C)cc5)no4)CC3)CC2)c1	.	.	.	.	22%	?	?
CC(=O)N1CC[C@H](c2nc3ccc(C(F)(F)F)cc3[nH]2)C1	i	-9%[172 µM]	?	3%[70.6 µM]	.	.	.

Screening results from PubChem.
